The results in this text go back to the supplement of paper PMC13380429.

Assay [1] has as its system Vero E6 infected with SARS-CoV-2. Briefly: morphology score (similarity to uninfected cells); higher = more like uninfected cells. As to conditions: 24 h.
Assay [2] has the same test system. Briefly: SARS-CoV-2 infection rate relative to infected DMSO; higher = more infection, active = 60 or less. As to conditions: 24 h.

Compound `O=C(NCC1CCOCC1)c1cnc(Nc2ccc(Cl)cc2Cl)nc1C(F)(F)F` (10 µM) showed a morphology score in assay [1] of 0.326. Further, the SARS-CoV-2 infection rate in assay [2] is 96% (inactive).
Taken in the same sequence, the figures for `CCCCCCOc1ccccc1C(N)=O` [exalamide] (10 µM) were 0.105 and 108% (inactive).
Taken in the same sequence, the figures for `O=C(NNc1nc2cc(F)ccc2n2cccc12)c1cnccn1` (10 µM) were 0.0623 and 105% (inactive).
Taken in the same sequence, the figures for `C[N+]12CCCCC1CCC(=C(c1cccs1)c1cccs1)C2` (stereo not drawn) [tiquizium] (10 µM) were 0.138 and 93.5% (inactive).
For the compound `CN1Cc2ccccc2[C@@H]2c3cccc4[nH]cc(c34)C[C@H]21` (10 µM), the morphology score in assay [1] was found to be 0.609. Besides, the SARS-CoV-2 infection rate in assay [2] is 95.5% (inactive).
The compound `O=C(O[C@@H]1Cc2c(O)cc(O)cc2O[C@@H]1c1ccc(O)c(O)c1)c1cc(O)c(O)c(O)c1` [epicatechin-gallate-(-)] (10 µM) came in with a morphology score in assay [1] of 0.106. In addition, the SARS-CoV-2 infection rate in assay [2] is 100% (inactive).
Taken in the same sequence, the figures for `O=C(Nc1ccc([N+](=O)[O-])cc1Cl)c1cc(Cl)ccc1O` [niclosamide] (0.833333 µM) were 0.0975 and 97% (inactive).
`Cn1cc(/C=C2\C(=O)Nc3cccnc32)c2ccccc21` (10 µM) displayed a morphology score in assay [1] of -0.0337. Moreover, in assay [2], the SARS-CoV-2 infection rate is 92.5% (inactive).
Regarding `CC(=O)NCCc1c[nH]c2ccccc12` [N-acetyltryptamine] (10 µM), in assay [1], the morphology score was 0.0383. For the same compound, in assay [2], the SARS-CoV-2 infection rate is 94.5% (inactive).
With `CCCCCCC[N+](CC)(CC)CCCCc1ccc(Cl)cc1` [clofilium] (10 µM), the morphology score in assay [1] was determined as 0.0344. In addition, in assay [2], the SARS-CoV-2 infection rate is 118% (inactive).
Taken in the same sequence, the figures for `CN(C)CCCSC(=N)N` [dimaprit] (10 µM) were 0.245 and 94.5% (inactive).
Taken in the same sequence, the figures for `CC(=O)C(=Cc1cc(O)c(O)c([N+](=O)[O-])c1)C(C)=O` [nitecapone] (10 µM) were 0.103 and 102% (inactive).
For `O=C(O)COc1nn(Cc2ccccc2)c2ccccc12` [bendazac] (10 µM), the morphology score in assay [1] is -0.0178. For the same compound, the SARS-CoV-2 infection rate in assay [2] was 102% (inactive).
The like results for `CC(=O)NS(=O)(=O)c1ccc(NC(=O)c2ccccc2C(=O)O)cc1` [phthalylsulfacetamide] (10 µM) were, in that order, 0.21 and 99.5% (inactive).
In the case of `COC1CCN(c2cccc(-c3cc(NC(C)=O)nc(-n4nc(C)cc4C)n3)n2)CC1` (10 µM), the morphology score in assay [1] was -0.0121. Further, the SARS-CoV-2 infection rate in assay [2] was 104% (inactive).
In assay [1], `Cc1sc(C)c2c1CCC=C2c1c[nH]cn1` (10 µM) gave a morphology score of 0.165. In addition, the SARS-CoV-2 infection rate in assay [2] is 94% (inactive).
Turning to `CCC(c1ccccc1)c1c(O)c2ccccc2oc1=O` (stereo not drawn) [phenprocoumon] (10 µM), in assay [1], the morphology score came out at 0.0901. Further, the SARS-CoV-2 infection rate in assay [2] was 102% (inactive).
Taken in the same sequence, the figures for `CC[C@H](C)n1cc(C)c2c(C(=O)NCc3c(C)cc(C)[nH]c3=O)cc(-c3ccc(N4CCNCC4)nc3)cc21` (10 µM) were -0.212 and 109% (inactive).
`CCCCN(CCCC)C(=O)CN1C[C@H](c2ccc3c(c2)OCO3)[C@@H](C(=O)O)[C@@H]1c1ccc(OC)cc1` [atrasentan] (10 µM) showed a morphology score in assay [1] of 0.0179. Besides, in assay [2], the SARS-CoV-2 infection rate is 108% (inactive).
Regarding `Cc1cnc(Nc2ccc(OCCN3CCCC3)cc2)nc1Nc1cccc(S(=O)(=O)NC(C)(C)C)c1` [fedratinib] (0.833333 µM), the morphology score in assay [1] is -0.054. The SARS-CoV-2 infection rate in assay [2] is 99.5% (inactive).
The like results for `CC1(C)S[C@@H]2[C@H](NC(=O)[C@H](N)c3ccc(O)cc3)C(=O)N2[C@H]1C(=O)O` [amoxicillin] (10 µM) were, in that order, -0.146 and 102% (inactive).
Taken in the same sequence, the figures for `C=CC(N)CCC(=O)O` (stereo not drawn) [vigabatrin] (10 µM) were 0.188 and 99.5% (inactive).
As to `NC(=O)c1noc([C@H](CCCC2CCCCC2)CC(=O)NO)n1` (10 µM), in assay [1], the morphology score worked out at 0.51. Further, the SARS-CoV-2 infection rate in assay [2] is 85% (inactive).
For the compound `COc1ccc(N(C)c2nc(C)nc3ccccc23)cc1` [verubulin] (10 µM), in assay [1], the morphology score is -0.0973. Further, the SARS-CoV-2 infection rate in assay [2] was 95% (inactive).
In turn, `CCN(CC)CCOC(=O)C(c1ccccc1)C1CCCCC1` (stereo not drawn) [drofenine] (10 µM) showed a morphology score in assay [1] of 0.275. The SARS-CoV-2 infection rate in assay [2] was 99.5% (inactive).
Taken in the same sequence, the figures for `CN(C)CCCC(=O)Nc1ccc(C(=O)Nc2cccc(Nc3ncc(Cl)c(-c4c[nH]c5ccccc45)n3)c2)cc1` (10 µM) were 0.132 and 101% (inactive).
Taken in the same sequence, the figures for `Cc1c2oc3c(C)ccc(C(=O)N[C@@H]4C(=O)N[C@@H](C(C)C)C(=O)N5CCC[C@H]5C(=O)N(C)CC(=O)N(C)[C@@H](C(C)C)C(=O)O[C@@H]4C)c3nc-2c(C(=O)N[C@@H]2C(=O)N[C@@H](C(C)C)C(=O)N3CCC[C@H]3C(=O)N(C)CC(=O)N(C)[C@@H](C(C)C)C(=O)O[C@@H]2C)c(N)c1=O` [actinomycin-d] (0.833333 µM) were 0.164 and 93% (inactive).
The like results for `C#Cc1cccc(Nc2ncnc3cc(OC)c(OCCCCCCC(=O)NO)cc23)c1` (0.833333 µM) were, in that order, -0.262 and 122% (inactive).
`O=C1O[C@H](CO)[C@@H](O)[C@H](O)[C@H]1O` [gluconolactone] (10 µM) yielded a morphology score in assay [1] of 0.0736. Moreover, the SARS-CoV-2 infection rate in assay [2] is 98% (inactive).
